# Sfp PPTase inh: inhibitors of Bacillus subtilis Sfp phosphopantetheinyl transferase; Q9F4F7; Potency, µM, for inactives: largest response in the series, negative = inhibition, most hits filed as inhibitors; Biochemical Sfp PPTase activity, qHTS; 3.5% of 310,000 active;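 also: the enzyme is Sfp with the accession as filed and its product quenches rhodamine fluorescence; 0% = enzyme reaction without inhibitor and -100% = no enzyme wells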
#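 Step 1, compound plus 15 nM Sfp-PPTase, 15 min, room temperature. Step 2, add rhodamine-CoA (5 uM) and BHQ-2-YbbR (12.5 uM). Step 3, read 525/598 nm fluorescence at 0 and 30 min.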
# ALDH1A1 block: ALDH1A1 (human) enzyme inhibition | P00352 | Purified ALDH1A1, NADH fluorescence, propionaldehyde substrate | Potency, µM (highest dose often 75.3 µM), for the others: top-dose activity, negative = inhibition, hits mostly inhibitors | 7.3% of 220,000 active | AID 1030; active = well fitted inhibition curve with a large enough effect, not every such curve was filed as active; inconclusive = small, poorly fitted or top-dose-only effect, or another doubt; inactive = no such curve, though single readings can be large or run the other way;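 also: plate controls were no enzyme wells and a reference inhibitor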
# RORgamma inh: inhibitors of mouse ROR gamma transcriptional activity | Drosophila S2 Gal4-RORgamma UAS-luciferase reporter, 20 h | Potency, µM (doses to about 53.6 µM), without a hit: at the highest dose activity change, negative = inhibition, usual class: inhibitors | 5.4% of 310,000 active | AID 2551; also: nearly all actives have a fitted effect of over 60% in size
# Target sequence (P51450 whole entry, looked up, the tested form may be a part): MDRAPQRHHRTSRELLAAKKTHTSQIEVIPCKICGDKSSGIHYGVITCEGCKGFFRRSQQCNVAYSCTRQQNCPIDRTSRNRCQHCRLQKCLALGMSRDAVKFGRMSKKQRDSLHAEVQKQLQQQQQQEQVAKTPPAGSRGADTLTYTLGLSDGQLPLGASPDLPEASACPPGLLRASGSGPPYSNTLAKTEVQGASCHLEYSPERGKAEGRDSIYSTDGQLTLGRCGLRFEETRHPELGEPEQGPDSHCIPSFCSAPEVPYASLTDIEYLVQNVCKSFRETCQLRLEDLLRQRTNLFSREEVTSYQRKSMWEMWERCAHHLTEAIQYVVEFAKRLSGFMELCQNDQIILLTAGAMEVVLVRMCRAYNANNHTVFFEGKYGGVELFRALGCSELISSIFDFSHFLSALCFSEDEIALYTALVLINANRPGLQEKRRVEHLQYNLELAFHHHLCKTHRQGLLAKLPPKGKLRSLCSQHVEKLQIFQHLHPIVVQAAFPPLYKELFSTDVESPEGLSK
#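 ROR gamma transcriptional activity was tracked as Gal4-UAS luciferase output in stably transfected Drosophila Schneider cells, with compound added 1 hr before 700 uM copper sulfate induction and a 20 hr ambient-temperature incubation.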
# PLK1 PBD inh: inhibitors of human PLK1 polo-box domain binding; P53350; Plk1 PBD binding of FITC phosphopeptide, fluorescence polarization; Potency, µM, for inactives: max response, negative = inhibition, most hits filed as inhibitors; 2.8% of 360,000 active; also: series mostly up to about 57 µM; nearly all actives have a fitted effect of over 65% in size
# Gal4-VP16 FLuc: inhibits Gal4-VP16 luciferase reporter, ROR gamma counter-screen | Drosophila S2 Gal4-VP16 UAS-luciferase, luminescence, 20 h | AID 2546 | 3.5% of 310,000 active | Potency, µM (titrated, usually from 53.6 µM), for inactives: at the top dose activity, negative = inhibition, usual class: inhibitors;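 also: Gal4-VP16 expression switched on by copper sulfate through the metallothionein promoter; nearly all actives have a fitted effect of over 50% in size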
# Active calls of the source: *; ? = inconclusive; . = not tested or not shown; [ ] = remark or other dose. Compounds with a hit are over-represented: about 12% of the library has one in this group of screens. Unless noted, calls follow the shape of the dose curve; as a rule, active = well fitted curve in the direction sought with a large enough effect; inconclusive = small, poorly fitted or top-dose-only effect, or another doubt; inactive = no such curve, though single readings can be large; an effect the other way counts as inactive or inconclusive. Unless noted, % is scaled to controls: 0 for no effect and ±100 for the full control effect; potency is read from the fitted curve at half-maximal effect.
SMILES,Sfp PPTase inh,ALDH1A1 block,RORgamma inh,PLK1 PBD inh,Gal4-VP16 FLuc
N#CCCN1CCN(Cn2c3ccccc3c3ccccc32)CC1,13%,7%,26%,-3%,11%
FC(F)(F)c1ccccc1Cc1c(-c2cccc(Cl)c2)nc2ccc(Br)cn12,.,.,.,4%,.
CC1CCCC(NC(=O)CSc2ccc(F)cc2)C1C (stereo not given),8%,?,-8%,-7%,-20%
CC(O)(c1cccnc1)c1nc(-c2ccc(F)c(Cl)c2)cs1 (stereo not given),.,.,.,-2%,.
N#CC(C#N)=NNc1ccc(S(=O)(=O)N2CCCCC2)cc1,15%,?,?,-24%,22µM*
CCOc1cccc(C(=O)c2ccc(O)c(O)c2O)c1,-79%,1.6µM*,-32%,.,4%
COc1ccc([C@H]2C[C@H](O)[C@@H](n3cc(COC(=O)c4ccccc4)nn3)CN2CC2CCCCC2)cc1,.,.,.,5%,.
CC(=O)Oc1ccc(C(=O)[C@H]2[C@H]3C(=O)N(c4ccc(C)cc4)C(=O)[C@H]3[C@@H]3C=CC=NN32)cc1,-22%,20µM*,?,-22%,3%
Nn1cnnc1N/N=C/c1ccc(Cl)c([N+](=O)[O-])c1,?,?,?,-22%,?
COc1cc(NC(C)=O)c2ncccc2c1NC(C)=O,15%,.,-21%,-2%,-7%
O=c1[nH]cnc2c1nc(Cl)n2C1OC(CO)C(O)C1O (stereo not given),3%,-1%,6%,.,4%
COC(=O)c1[nH]c2cc(OC)c(OC)cc2c1NC(=O)Oc1ccccc1,45µM*,?,9%,-20%,9%
CCOc1ccc2nc(N3C(=O)/C(=C/c4ccc(Cl)cc4)NC3=S)sc2c1,2%,10%,1.1µM*,?,1.6µM*
Cc1ccc(NC(=S)N(CCN(C)C)C(C)c2cccnc2)c(C)c1 (stereo not given),3%,5%,9%,-8%,-14%[10 µM]
CC(=O)N1CCC(=NNS(=O)(=O)c2ccc(C)c([N+](=O)[O-])c2)CC1,1%,10µM*,-2%,-17%,-2%
O=S(=O)(c1ccc2c(c1)C(=NO)c1cc(S(=O)(=O)N3CCCCC3)ccc1-2)N1CCCCC1,-14%,?,3.5µM*,-9%,3.2µM*
COc1ccc(OCCC(=O)OCC(=O)NC2CCCCCCC2)cc1,13%,16µM*,1%,1%,5%
CCOC(=O)/C(C#N)=N/Nc1c(C)n(C)n(-c2ccccc2)c1=O,-90%,7.9µM*,-34%,-2%,11%
CCCCn1c(SCC(=O)c2ccc(OC)c(OC)c2)nc2cc(S(N)(=O)=O)ccc21,-20%,?,19%,-5%,0%
Cc1ccc2nc(-c3ccc(NC(=O)CCN4C(=O)c5ccccc5C4=O)cc3)sc2c1,79µM*,6%,5µM*,-19%,7.1µM*
CO/N=C\CC(=O)Nc1ccc(Cl)cc1Cl,-7%,13%,-1%,21µM*,-10%
CS(=O)(=O)N(Cc1ccc(F)cc1)Cc1nc2ccccc2c(=O)[nH]1,6%,25µM*,-14%,-16%,1%
CCOC(=O)c1c(C)[nH]c(C(=O)OCC(=O)NCc2ccco2)c1C,.,.,.,1%,.
COc1ccc(C(=O)O/N=C(\N)c2ccccc2)c(OC)c1,0%,?,4.5µM*,-5%,8.9µM*
CCc1c(C)sc(NC(=S)Nc2cccnc2)c1C(=O)OC,20µM*,9.5µM*,3.5µM*,?,6.3µM*
SMILES,Sfp PPTase inh,ALDH1A1 block,RORgamma inh,PLK1 PBD inh,Gal4-VP16 FLuc
CCOc1ccc(CCN2C(=S)N([C@@H](Cc3ccc(O)cc3)CN3CCC[C@@H]3CN3C(=S)NC[C@@H]3CC(C)C)C[C@@H]2Cc2ccc(O)cc2)cc1,.,.,.,-6%,.
COc1ccc(Cn2nnnc2CN(CCCN2CCOCC2)Cc2cc3cc(OC)ccc3[nH]c2=O)cc1,3%,?,-12%,-1%,8%
NC1=N[C@H](c2ccc(Cl)cc2)N(c2ccc(S(N)(=O)=O)cc2)C(N)=N1,.,6%[13.5 µM],.,.,.
O=C(CCNS(=O)(=O)c1ccc2[nH]c(=O)oc2c1)NCc1ccccc1,10%,.,0%,?,-3%
CC(=O)NC(Cc1cccc(F)c1)C(=O)NC1CCN(C(=O)c2ccc(C)cc2)CC1 (stereo not given),12%,14µM*,-1%,-10%,-4%
NNC(=O)c1cccc(COc2ccccc2Br)c1,2%,3.5µM*,?,-9%,?
CCn1cc(C(=O)NC(=S)Nc2sc3c(c2C(=O)OC)CCCCCC3)cn1,35µM*,3%,?,-7%,?
Cc1cccc(C(C)C)c1NC(=O)COC(=O)CCC(=O)N(CC(C)C)c1c(N)n(CC(C)C)c(=O)[nH]c1=O,.,.,.,-4%,.
CCN1C(=O)[C@H]2[C@@H](c3ccc(C)cc3)N[C@]3(CCCN(Cc4ccc(Cl)cc4)C3=O)[C@H]2C1=O,.,.,.,-15%,.
Cc1ccc(C(C(=O)NC2CCCC2)N(Cc2ccccc2)C(=O)c2csnn2)o1 (stereo not given),2%,.,1%,-12%,8%
N[C@@H](Cc1cc(I)c(Oc2ccc(O)cc2)c(I)c1)C(=O)O,15%,1%,.,.,.
COc1ccccc1C(=O)NC(=S)Nc1ccccc1N1CCCC1,8%,.,10µM*,.,?
O=C1c2ccccc2C(=O)c2c(O)ccc(O)c21,?,3%,-30%,.,-10%
CC1CCCC2(C1)NC(=S)c1c(sc3c1CCCC3)N2 (stereo not given),6.3µM*,3.5µM*,32µM*,5.3µM*,?
COc1ccnc(CSC(N)=Nc2ccc(F)cc2)c1,22µM*,?,10µM*,?,?
CC(=O)NNc1nc(-c2ccccc2)c2cc(Br)ccc2n1,6%,0%,-25%,-18%,22%
C(=C\c1ccccc1)/C=N/Nc1nc(N2CCCCC2)nc(N2CCCCC2)n1,-6%,11%,0.79µM*,0%,-1%
CCc1nc2ccc(C(=O)Nc3cccc(NS(C)(=O)=O)c3)cn2c1N(C)CCN1CCOCC1,.,.,.,-5%,.
COCCCNC(=O)CN(C1CCCCC1)S(=O)(=O)c1ccc(C)cc1,15%,14µM*,-11%,-1%,-7%
O=C(Nc1ccc(F)c(Cl)c1)C1CC(=O)n2c(nc3ccccc32)N1 (stereo not given),?,6%,3.5µM*,-11%,?
Brc1cccc(-c2nc3ccc(Br)cn3c2Cc2ccccc2)c1,.,.,.,4%,.
Cc1ccc(S(=O)(=O)N2[C@@H](CO)CO[C@H]2CC(=O)c2ccc(F)cc2)cc1,.,.,.,-2%,.
CCC(=O)c1ccc(OC)c(OC)c1OCc1ccccc1,.,.,.,-9%,.
CC1(C)CC(NC(=S)NCc2ccc3c(c2)OCO3)CC(C)(C)N1,-10%,-2%,23%,.,3%
COc1ccc(/C=C2/SC(=S)N(NS(=O)(=O)c3ccccc3)C2=O)cc1,3%,.,31%,?,-16%

# Source: PubChem BioAssay
